# Results published in PubChem BioAssay AID2797 (The Scripps Research Institute Molecular Screening Center, 2010).
# Among all 320,000 compounds or so, about 820 (0.26%) were called active.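 Rule for the calls: active = activation above the mean activation of all tested compounds plus 3 SD, per screening run (cut at about 20% in these data); inactive = the rest.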 What follows is part of a selection rich in actives, with near analogues and random picks from the rest.
# Target: Vasopressin V1a receptor (Homo sapiens) (UniProt P37288)
# Sequence (P37288 whole entry, looked up): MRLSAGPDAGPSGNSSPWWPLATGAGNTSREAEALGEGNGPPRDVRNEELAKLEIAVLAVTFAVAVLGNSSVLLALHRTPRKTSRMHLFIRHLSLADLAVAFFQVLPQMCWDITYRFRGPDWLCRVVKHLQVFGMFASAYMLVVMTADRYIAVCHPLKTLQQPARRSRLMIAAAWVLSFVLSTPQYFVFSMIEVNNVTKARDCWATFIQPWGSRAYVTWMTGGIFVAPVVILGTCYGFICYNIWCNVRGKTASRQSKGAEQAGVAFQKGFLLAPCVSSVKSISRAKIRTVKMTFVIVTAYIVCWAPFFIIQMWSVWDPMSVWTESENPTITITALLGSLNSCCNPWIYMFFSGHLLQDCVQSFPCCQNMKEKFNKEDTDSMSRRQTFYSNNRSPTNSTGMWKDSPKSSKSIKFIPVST
# Experiment: agonists of human V1a receptor, primary screen, counter-screen for OXTR agonist project, fluorescence, CHO-V1R cells (AID 2797);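 note: signal is peak over basal fluorescence ratio across a 100 second FLIPR read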
# Settings: Fluo-8 calcium fluorescence, agonist mode, at 3 µM, stronger effect = higher value, 0% DMSO, 100% 3 nM vasopressin
row,Structure (SMILES),activation
1,O=C(OCCN=C1NS(=O)(=O)c2ccccc21)c1cccc([N+](=O)[O-])c1,3.94% (inactive)
2,CC1CCN(CCC(=O)Nc2ccccc2)CC1,0.38% (inactive)
3,NC(=O)c1cc(-c2cccnc2)nc2ccc(Br)cc12,-0.49% (inactive)
4,CCCCN(C(=O)c1nn(C)c(=O)c2ccccc12)c1c(N)n(CCC)c(=O)[nH]c1=O,0.08% (inactive)
5,CC1CCc2[nH]c3ccc(C(=O)N(C)CC(=O)Nc4cccc(F)c4)cc3c2C1 (configuration not stated),0.41% (inactive)
6,Oc1ccc2ccc3cccc[n+]3c2c1,49.5% (active)
7,COc1cc(OC)cc(C(=O)NCC(=O)OCC(=O)NC(C)CCc2ccccc2)c1 (configuration not stated),-0.08% (inactive)
8,CN(C)c1ccc(C=C2C(=O)OC3(CCCC3)OC2=O)cc1,2.02% (inactive)
9,CCn1c(C(C)C)n[nH]c1=S,0.69% (inactive)
10,CC1CCCC(NC(=O)c2cc(S(=O)(=O)N3CCCCC3)ccc2Cl)C1C (configuration not stated),-0.2% (inactive)
11,Cn1c2ccccc2c(=O)c2c(O)cccc21,0.32% (inactive)
12,CCCN(CCC)CCCNC(=O)CNC(=O)c1nn(-c2ccc(OC)cc2)c(=O)c2ccccc12,2.99% (inactive)
13,C[C@H](NC(=O)c1nc[nH]c1C(=O)NCC(=O)OC(C)(C)C)c1ccccc1,-0.3% (inactive)
14,COc1ccc(C(=O)NC(=S)NNC(=O)CCc2ccccc2)cc1,37.5% (active)
15,CC(c1ccco1)N(C(=O)Nc1ccccc1)C1CCCCC1 (configuration not stated),-0.6% (inactive)
16,CCOC(=O)N/N=C1\CC(C)S(=O)(=O)c2ccc(Cl)cc21 (configuration not stated),-1.51% (inactive)
17,O=C(CCc1[nH]c2ccccc2c1Sc1ccccc1)N(CCO)CCO,0.05% (inactive)
18,COc1ccc(C2C=C(c3ccc(Br)cc3)Nc3nc(NS(C)(=O)=O)nn32)cc1 (configuration not stated),23.5% (active)
19,O=C(NC(=S)Nc1ccccc1N1CCCCC1)c1ccc(F)cc1,-0.81% (inactive)
20,Cc1onc(-c2c(Cl)cccc2Cl)c1C(=O)NNC(=O)c1c(-c2c(Cl)cccc2Cl)noc1C,0.81% (inactive)
21,Cc1cc(NC(=O)CCN2CCN(Cc3ccccc3)CC2)ccc1Br,26.5% (active)

row,Structure (SMILES),activation
1,Cc1ccc(OCCNC(=O)CNC(=O)c2ccc(C)c(C)c2)cc1,-0.83% (inactive)
2,COc1cc(OC)c(-n2cc(-c3ccc(Cl)cc3)[nH]c2=O)cc1Cl,38.5% (active)
3,CN(C(=O)COC(=O)c1ccc(Br)o1)c1c(N)n(Cc2ccccc2)c(=O)[nH]c1=O,-0.45% (inactive)
4,O=C(NCC(=O)N1CCC2(CC1)NCCc1[nH]cnc12)c1ccc(Br)cc1,-0.07% (inactive)
5,COc1ccc([C@H]2CC(=O)C=C(c3ccc(OC(F)(F)F)cc3)C2)cc1OC,1.96% (inactive)
6,COc1ccc(C(=O)NNC(=S)NC(=O)c2ccccc2[N+](=O)[O-])cc1,-0.34% (inactive)
7,COc1ccc(S(=O)(=O)N2CCOCC2)c(C)c1C,0.14% (inactive)
8,N#CCN(C(=O)COC(=O)C1CC2CCCC(C1)C2=O)c1ccccc1 (configuration not stated),-0.11% (inactive)
9,NC(=O)c1cc2ccccc2o/c1=N/NC(=O)c1cccc(F)c1,1.54% (inactive)
10,Cc1cc(C)c(/C=C2\C(=O)Nc3ccccc32)[nH]1,23.6% (active)
11,COc1ccc(C(=O)NNC(=S)NC(=O)c2ccccc2)cc1,60% (active)
12,COc1ccccc1NC(=O)Nc1nc(CC(=O)Nc2ccccc2F)cs1,-0.76% (inactive)
13,COc1ccc(CCNC(=O)CSc2nc(-c3ccc(OC)c(OC)c3)ccc2C#N)cc1,-0.68% (inactive)
14,O=C(Nc1ccc(Cl)cc1)Nc1ccc(Oc2cccnc2)nc1,15.2% (inactive)
15,CCO[C@H]1OC(C(=O)N2CCCCCCC2)=C[C@@H](c2ccc(C(F)(F)F)cc2)[C@@H]1CCCO,-0.98% (inactive)
16,C=CCOc1cccc(C2C(C(=O)c3ccc(C)o3)=C(O)C(=O)N2c2nnc(C)s2)c1 (configuration not stated),78.1% (active)
17,COc1ccc(N(C(=O)c2ccc(C)cc2)S(=O)(=O)c2cccs2)cc1,0.59% (inactive)
18,Cc1nc2c(ncn2-c2ccccc2)c(=O)n1NC(=O)CN1CCCC1,0.46% (inactive)
19,COc1cc(/C=C2/SC(=S)N(Cc3ccccc3)C2=O)cc(OC)c1O,15.3% (inactive)
20,c1ccc(-c2cc3c(NCC4COc5ccccc5O4)ncnc3s2)cc1 (configuration not stated),1.35% (inactive)
21,Cc1ccc(NC(=S)NC(=O)c2ccc(-c3ccccc3)cc2)cc1,0.62% (inactive)

row,Structure (SMILES),activation
1,COCC(=O)N1CCc2ccc(NC(=O)c3ccccc3Cl)cc2C1,1.09% (inactive)
2,O=C(O)C1CCCN1C1=NS(=O)(=O)c2ccccc21 (configuration not stated),-0.02% (inactive)
3,O=C(Nc1ccc2c(c1)OCCO2)c1cnccn1,-0.23% (inactive)
4,CC(C)(C)c1ccc(/C=C/C(=O)Nc2ncccn2)cc1,-0.18% (inactive)
5,COc1ccc(C(=O)C2CCCN(Cc3cccn3-c3ccccn3)C2)c(C)c1 (configuration not stated),8% (inactive)
6,Cc1nc(C(=O)NCc2ccccc2)sc1C1(C)CC(c2cccnc2)=NO1 (configuration not stated),33.9% (active)
7,COc1ccc(S(=O)(=O)NCC(c2ccc(C)cc2)N2CCN(C)CC2)cc1OC (configuration not stated),0.61% (inactive)
8,CC1CCN(c2c(NCc3ccc(C(=O)NCc4ccccc4)cc3)c(=O)c2=O)CC1,0.76% (inactive)
9,CC1CN(C(=O)c2ccccc2NS(=O)(=O)c2cccc([N+](=O)[O-])c2)CC(C)O1 (configuration not stated),1.41% (inactive)
10,CCC(Oc1ccccc1C)C(=O)Nc1ccc(S(=O)(=O)Nc2cc(C)on2)cc1 (configuration not stated),-0.02% (inactive)
11,Cc1ccc(CNC(=O)c2cccc3c2C(=O)c2ccc(N4CCC(C)CC4)cc2S3(=O)=O)cc1,49.5% (active)
12,CCCN(CC1COc2ccccc2O1)C(=S)Nc1ccc(C)cc1 (configuration not stated),-0.74% (inactive)
13,CN(C(=O)CN(CCO)CC(=O)N(C)C(C)(C)Cc1ccccc1)C(C)(C)Cc1ccccc1,53.5% (active)
14,CCOc1ccc(Cn2nnc(C(=O)Nc3ccc(OC)cc3OC)c2N)cc1,12.4% (inactive)
15,CCN1CCN(c2sc(S(C)(=O)=O)nc2S(=O)(=O)c2ccc(Cl)cc2)CC1,0.09% (inactive)
16,CCC(C)(C)C1CCC(=NNC(=O)c2ccc(Br)o2)CC1 (configuration not stated),0.08% (inactive)
17,O=C(N1CCCC1)C12CC3CC(C1)CC(C(=O)N1CCCC1)(C3)C2,-0.17% (inactive)
18,CC(C)(C)NC(=O)C(=O)NCc1ccncc1,0% (inactive)
19,COc1ccc(F)cc1S(=O)(=O)N1CCCCC1,0.03% (inactive)
20,Cc1cccc(C(=O)OC(C)CN2CCCC2)c1 (configuration not stated),-0.62% (inactive)
